# Compounds without any hit were thinned out: in the full panel of roughly 79,000, 15% have a hit. Values without a mark were called inactive. Active and inactive are the calls of the source. Cut-off read from the data, not from the text of the source: active = growth inhibition above about 70%; inactive = the rest.
# What was measured:
# [1] = NCI Yeast Anticancer Drug Screen. Data for the wt1 strain (AID 149);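 note: 0% = growth of vehicle-treated wt1 cultures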; details: S. cerevisiae wt1 strain (SPY 50644) growth inhibition, hits give high values
# How it was run: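 Readout: yeast growth inhibition, normalised to vehicle controls, in the wt1 strain exposed to test compounds.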
# [2] = NCI Yeast Anticancer Drug Screen. Data for the rad50EPP+ strain (AID 151);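 note: 0% = growth of vehicle-treated control cultures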; details: S. cerevisiae rad50 mutant strain, hits give high values
# How it was run: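 Growth inhibition read against vehicle controls in rad50EPP+ yeast, a strain altered in DNA damage repair, after compound exposure.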
# [3] = NCI Yeast Anticancer Drug Screen. Data for the mgt1 strain (AID 153); details: S. cerevisiae mgt1 mutant growth inhibition, hits give high values
# How it was run: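 mgt1 yeast grown with test compound; read-out is growth inhibition versus vehicle-treated cultures.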
# [4] = NCI Yeast Anticancer Drug Screen. Data for the rad50 strain (AID 155);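 note: 0% = growth of vehicle-only cultures of the same strain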; details: S. cerevisiae rad50 strain growth inhibition, hits give high values
# How it was run: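 Compounds were tested on a yeast strain with an engineered DNA damage repair alteration; the reported value is growth inhibition normalised to vehicle treatment.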
# [5] = NCI Yeast Anticancer Drug Screen. Data for the mec2-1 strain (AID 157); details: S. cerevisiae mec2-1 strain, hits give high values
# How it was run: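 Yeast mec2-1 mutant treated with compound. Readout: growth inhibition vs vehicle controls.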
# [6] = NCI Yeast Anticancer Drug Screen. Data for the rad14 strain (AID 159);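 note: 0% = growth of vehicle-treated control cultures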; details: S. cerevisiae rad14 strain growth inhibition, hits give high values
# How it was run: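 Compound-treated yeast with a defined DNA-repair lesion; growth inhibition normalised to vehicle-treated cultures.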
# [7] = NCI Yeast Anticancer Drug Screen. Data for the sgs1 mgt1 strain (AID 161);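 note: 0% = growth of cultures given vehicle only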; details: S. cerevisiae sgs1 mgt1 strain, hits give high values
# How it was run: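 Genetically altered yeast, compound exposure, growth inhibition relative to vehicle.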
# [8] = NCI Yeast Anticancer Drug Screen. Data for the CLN2oe strain (AID 163);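 note: 0% = growth of vehicle-only control cultures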; details: S. cerevisiae CLN2oe strain, hits give high values
# How it was run: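 Read-out: yeast growth inhibition, expressed relative to vehicle-only controls. The strain bears an engineered cell-cycle alteration.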
# [9] = NCI Yeast Anticancer Drug Screen. Data for the cln2 rad14 strain (AID 165);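 note: 0% = growth equal to vehicle treated cultures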; details: S. cerevisiae cln2 rad14 strain, hits give high values
# How it was run: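 cln2 rad14 yeast strain; compound exposure; growth inhibition read vs vehicle controls.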
# [10] = NCI Yeast Anticancer Drug Screen. Data for the bub3 strain (AID 167); details: S. cerevisiae bub3 mutant strain, hits give high values
# How it was run: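 Growth of a checkpoint-deficient yeast mutant is measured after compound exposure. Values represent inhibition relative to vehicle.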
# [11] = NCI Yeast Anticancer Drug Screen. Data for the wt2 strain (AID 169);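 note: 0% = growth of vehicle-treated yeast cultures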; details: S. cerevisiae wt2 strain growth inhibition, hits give high values
# How it was run: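 Read-out: growth inhibition versus vehicle-treated control cultures after compound exposure of the yeast strain.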
# [12] = NCI Yeast Anticancer Drug Screen. Data for the mlh1 strain (AID 171);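 note: 0% = growth of vehicle-treated control cultures of the same strain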; details: S. cerevisiae mlh1 strain growth inhibition, hits give high values
# How it was run: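 Read-out: growth inhibition versus vehicle controls. Strain: engineered yeast with a defined DNA repair or cell cycle defect, compound-treated.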
# [13] = NCI Yeast Anticancer Drug Screen. Data for the sgs1 strain (AID 173);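 note: 0% = growth of vehicle-only control cultures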; details: S. cerevisiae sgs1 mutant, hits give high values
# How it was run: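 Read-out: yeast growth inhibition relative to vehicle controls, following compound exposure of a strain with a defined DNA repair/cell cycle alteration.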
# [14] = NCI Yeast Anticancer Drug Screen. Data for the mlh1 rad18 strain (AID 175); details: S. cerevisiae mlh1 rad18 strain growth inhibition, hits give high values
# How it was run: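 Yeast w/ defined DNA-repair lesions; compound exposure; growth vs vehicle controls → % inhibition.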
# [15] = NCI Yeast Anticancer Drug Screen. Data for the rad18 strain (AID 177); details: S. cerevisiae rad18 mutant growth inhibition, hits give high values
# How it was run: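 Readout: growth inhibition vs vehicle controls. Cells: genetically altered yeast strain, DNA repair defect.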
# [16] = at 5.0 µM (retest, dose inferred, filed as 0.5)
# [17] = at 50.0 µM (retest, dose inferred, filed as 5.0)
compound,measurement,setting,value
CC[C@]1(O)C[C@H]2CN(CCc3c([nH]c4ccccc34)[C@@](C(=O)OC)(c3cc4c(cc3OC)N(C)[C@H]3[C@@](O)(C(=O)OC)[C@H](OC(C)=O)[C@]5(CC)C=CCN6CC[C@]43[C@@H]65)C2)C1,growth inhibition,[1]; at 1.2 µM,1%
same,growth inhibition,[1]; at 3.7 µM,-1%
same,growth inhibition,[1]; at 11.0 µM,-2%
same,growth inhibition,[1]; at 33.0 µM,-1%
same,growth inhibition,[1]; at 100.0 µM,-19%
same,growth inhibition,[2]; at 1.2 µM,-2%
same,growth inhibition,[2]; at 3.7 µM,-3%
same,growth inhibition,[2]; at 11.0 µM,-2%
same,growth inhibition,[2]; at 33.0 µM,-1%
same,growth inhibition,[2]; at 100.0 µM,-6%
same,growth inhibition,[3]; at 1.2 µM,-2%
same,growth inhibition,[3]; at 3.7 µM,-3%
same,growth inhibition,[3]; at 11.0 µM,-1%
same,growth inhibition,[3]; at 33.0 µM,-2%
same,growth inhibition,[3]; at 100.0 µM,-6%
same,growth inhibition,[4]; at 1.2 µM,-2%
same,growth inhibition,[4]; at 3.7 µM,-3%
same,growth inhibition,[4]; at 11.0 µM,2%
same,growth inhibition,[4]; at 33.0 µM,-4%
same,growth inhibition,[4]; at 50.0 µM,-4.25%
same,growth inhibition,[4]; at 100.0 µM,-5%
same,growth inhibition,[5]; at 1.2 µM,-2%
same,growth inhibition,[5]; at 3.7 µM,0%
same,growth inhibition,[5]; at 11.0 µM,-2%
same,growth inhibition,[5]; at 33.0 µM,1%
same,growth inhibition,[5]; at 50.0 µM,-3.3%
same,growth inhibition,[5]; at 100.0 µM,-7%
same,growth inhibition,[6]; at 1.2 µM,-2%
same,growth inhibition,[6]; at 3.7 µM,-4%
same,growth inhibition,[6]; at 11.0 µM,0%
same,growth inhibition,[6]; at 33.0 µM,-2%
same,growth inhibition,[6]; at 100.0 µM,-3%
same,growth inhibition,[7]; at 50.0 µM,1.35%
same,growth inhibition,[8]; at 1.2 µM,-2%
same,growth inhibition,[8]; at 3.7 µM,3%
same,growth inhibition,[8]; at 11.0 µM,1%
same,growth inhibition,[8]; at 33.0 µM,-11%
same,growth inhibition,[8]; at 100.0 µM,-6%
same,growth inhibition,[9]; at 50.0 µM,24.4%
same,growth inhibition,[10]; at 1.2 µM,1%
same,growth inhibition,[10]; at 3.7 µM,1%
same,growth inhibition,[10]; at 11.0 µM,-1%
same,growth inhibition,[10]; at 33.0 µM,-7%
same,growth inhibition,[10]; at 50.0 µM,14.3%
same,growth inhibition,[10]; at 100.0 µM,-7%
same,growth inhibition,[11]; at 1.2 µM,-1%
same,growth inhibition,[11]; at 3.7 µM,0%
same,growth inhibition,[11]; at 11.0 µM,-3%
same,growth inhibition,[11]; at 33.0 µM,-3%
same,growth inhibition,[11]; at 100.0 µM,-4%
same,growth inhibition,[12]; at 1.2 µM,0%
same,growth inhibition,[12]; at 3.7 µM,-1%
same,growth inhibition,[12]; at 11.0 µM,-1%
same,growth inhibition,[12]; at 33.0 µM,-1%
same,growth inhibition,[12]; at 100.0 µM,-4%
same,growth inhibition,[13]; at 1.2 µM,0%
same,growth inhibition,[13]; at 3.7 µM,-2%
same,growth inhibition,[13]; at 11.0 µM,1%
same,growth inhibition,[13]; at 33.0 µM,1%
same,growth inhibition,[13]; at 100.0 µM,-3%
same,growth inhibition,[14]; at 50.0 µM,30.6%
same,growth inhibition,[15]; at 1.2 µM,-2%
same,growth inhibition,[15]; at 3.7 µM,-3%
same,growth inhibition,[15]; at 11.0 µM,-5%
same,growth inhibition,[15]; at 33.0 µM,-6%
same,growth inhibition,[15]; at 100.0 µM,-7%
CCC1SC(=S)N(c2ccc(Cl)cc2)C1=O (centres undefined),growth inhibition,[1]; at 1.2 µM,-2%
same,growth inhibition,[1]; at 3.7 µM,-2%
same,growth inhibition,[1]; at 11.0 µM,10%
same,growth inhibition,[1]; at 33.0 µM,23%
same,growth inhibition,[1]; at 100.0 µM,78% (active)
same,growth inhibition,[2]; at 1.2 µM,-5%
same,growth inhibition,[2]; at 3.7 µM,21%
same,growth inhibition,[2]; at 11.0 µM,42%
same,growth inhibition,[2]; at 33.0 µM,96% (active)
same,growth inhibition,[2]; at 100.0 µM,98% (active)
same,growth inhibition,[4]; at 1.2 µM,-17%
same,growth inhibition,[4]; at 3.7 µM,-19%
same,growth inhibition,[4]; [16],8%
same,growth inhibition,[4]; at 11.0 µM,6%
same,growth inhibition,[4]; at 33.0 µM,84% (active)
same,growth inhibition,[4]; [17],35%
same,growth inhibition,[4]; at 50.0 µM,45%
same,growth inhibition,[4]; at 100.0 µM,96% (active)
same,growth inhibition,[5]; at 1.2 µM,-3%
same,growth inhibition,[5]; at 3.7 µM,-5%
same,growth inhibition,[5]; [16],1%
same,growth inhibition,[5]; at 11.0 µM,-6%
same,growth inhibition,[5]; at 33.0 µM,-9%
same,growth inhibition,[5]; [17],43%
same,growth inhibition,[5]; at 50.0 µM,26.7%
same,growth inhibition,[5]; at 100.0 µM,16%
same,growth inhibition,[6]; at 1.2 µM,4%
same,growth inhibition,[6]; at 3.7 µM,1%
same,growth inhibition,[6]; at 11.0 µM,12%
same,growth inhibition,[6]; at 33.0 µM,26%
same,growth inhibition,[6]; at 100.0 µM,75% (active)
same,growth inhibition,[7]; [16],4%
same,growth inhibition,[7]; [17],68%
same,growth inhibition,[7]; at 50.0 µM,66%
same,growth inhibition,[8]; at 1.2 µM,-9%
same,growth inhibition,[8]; at 3.7 µM,-10%
same,growth inhibition,[8]; at 11.0 µM,-16%
same,growth inhibition,[8]; at 33.0 µM,-20%
same,growth inhibition,[8]; at 100.0 µM,75% (active)
same,growth inhibition,[9]; [16],-3%
same,growth inhibition,[9]; [17],-4%
same,growth inhibition,[9]; at 50.0 µM,-11.6%
same,growth inhibition,[10]; at 1.2 µM,-11%
same,growth inhibition,[10]; at 3.7 µM,-10%
same,growth inhibition,[10]; [16],-6%
same,growth inhibition,[10]; at 11.0 µM,-13%
same,growth inhibition,[10]; at 33.0 µM,22%
same,growth inhibition,[10]; [17],44%
same,growth inhibition,[10]; at 50.0 µM,6.05%
same,growth inhibition,[10]; at 100.0 µM,97% (active)
same,growth inhibition,[12]; at 1.2 µM,-14%
same,growth inhibition,[12]; at 3.7 µM,-10%
same,growth inhibition,[12]; at 11.0 µM,-10%
same,growth inhibition,[12]; at 33.0 µM,48%
same,growth inhibition,[12]; at 100.0 µM,97% (active)
same,growth inhibition,[13]; at 1.2 µM,-8%
same,growth inhibition,[13]; at 3.7 µM,-8%
same,growth inhibition,[13]; at 11.0 µM,22%
same,growth inhibition,[13]; at 33.0 µM,75% (active)
same,growth inhibition,[13]; at 100.0 µM,98% (active)
same,growth inhibition,[14]; [16],0%
same,growth inhibition,[14]; [17],71% (active)
same,growth inhibition,[14]; at 50.0 µM,65%
same,growth inhibition,[15]; at 1.2 µM,-8%
same,growth inhibition,[15]; at 3.7 µM,-10%
same,growth inhibition,[15]; at 11.0 µM,-3%
same,growth inhibition,[15]; at 33.0 µM,48%
same,growth inhibition,[15]; at 100.0 µM,87% (active)
